Most compounds without a hit are left out; they make up all but 3.2% or so of the library.
Tau ThT inhib – qHTS for Inhibitors of Tau Fibril Formation, Thioflavin T Binding; recombinant tau K18 P301L, heparin-induced fibrillization, ThT fluorescence; Potency, µM (highest dose often 57.4 µM), for the others: at the highest dose activity, negative = inhibition, usual class: inhibitors; 270,000 compounds, 2.1% hits; further: potency means the concentration at half of the fitted maximal effect; on the % scale 0 is the no-effect control and ±100 the full control effect; nearly all actives have a fitted effect of over 55% in size
Target sequence (P10636 561-689 P618L limits assumed): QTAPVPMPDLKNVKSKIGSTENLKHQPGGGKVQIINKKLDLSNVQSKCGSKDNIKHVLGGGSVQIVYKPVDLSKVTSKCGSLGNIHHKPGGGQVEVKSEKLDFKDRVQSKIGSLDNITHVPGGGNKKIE
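ThT emission at 510 nm, taken 1 hr after adding 30 uM dye, quantifies aggregates formed when 20 uM heparin acts on human tau K18 P301L for 6 hr at 37 C.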
KDM4E inh – qHTS Assay for Inhibitors of Human Jumonji Domain Containing 2E (JMJD2E) | Lysine-specific demethylase 4E (Homo sapiens), B2RXH2 | JMJD2E catalytic domain, FDH-coupled NADH fluorescence (FDH is formaldehyde dehydrogenase) | Potency, µM (series often up to 57.1 µM), inactives show top-dose activity change, negative = inhibition, actives largely listed as inhibitors | 230,000 compounds, 1.6% hits | AID 2147, 2009; active means well fitted inhibition curve with a large enough effect, not every such curve was filed as active; inconclusive means small, poorly fitted or top-dose-only effect, or another doubt; inactive means no such curve, though single readings can be large or run the other way;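 further: potency means the concentration at half of the fitted maximal effect; 0% = wells with enzyme and -100% = buffer wells without enzyme; nearly all actives have a fitted effect of over 50% in size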
Target sequence (B2RXH2 1-337 limits assumed): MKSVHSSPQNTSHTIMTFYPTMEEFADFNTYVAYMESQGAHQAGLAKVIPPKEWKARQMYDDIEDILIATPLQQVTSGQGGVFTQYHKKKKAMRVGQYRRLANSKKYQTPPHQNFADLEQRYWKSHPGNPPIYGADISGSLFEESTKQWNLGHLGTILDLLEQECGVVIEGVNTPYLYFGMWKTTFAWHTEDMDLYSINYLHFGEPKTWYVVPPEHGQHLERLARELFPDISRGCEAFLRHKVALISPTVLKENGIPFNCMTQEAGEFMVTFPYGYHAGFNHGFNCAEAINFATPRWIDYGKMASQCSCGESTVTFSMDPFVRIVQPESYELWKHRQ
CBFb RUNX1 block – qHTS Assay for Compounds Blocking the Interaction Between CBF-beta and RUNX1 for the Treatment of Acute Myeloid Leukemia; Potency, µM (highest dose often 59.8 µM), for the others: top-dose activity, negative = inhibition, usual class: inhibitors; Runt-related transcription factor 1 (Homo sapiens) + Core-binding factor subunit beta …; AlphaScreen CBFb-His/RUNX1-biotin binding, biochemical; 230,000 tested, under 10 active; further: % of control where 0% means no effect
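Read-out: AlphaScreen. Format: His-CBF-beta with biotinylated RUNX1 (30 nM each) preincubated 20 min, compound 15 min, Ni-chelate plus streptavidin beads 90 min; room temperature throughout.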
Tau fibril FP – qHTS for Inhibitors of Tau Fibril Formation, Fluorescence Polarization; K18 P301L tau heparin fibrillization, Alexa594 FP, 6 h; Potency, µM (doses to about 57.7 µM), for inactives: top-dose activity, negative = inhibition, usual class: inhibitors; 280,000 compounds, 0.39% hits; AID 1468, 2008; further: potency means the concentration at half of the fitted maximal effect; on the % scale 0 is the no-effect control and ±100 the full control effect; nearly all actives have a fitted effect of over 55% in size
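Steps: dispense K18 P301L tau (15 uM plus 0.24 uM Alexa 594 tracer, final) in pH 7 sodium acetate; add compound; add heparin (20 uM final); incubate 6 hr, 37 C; add ThT (30 uM final); after 1 hr ambient, read FP.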
Tau fluor counter – Counterscreen qHTS for Inhibitors of Tau Fibril Formation, Fluorescence Polarization. tau K18 P301L Alexa594 fluorescence, heparin fibrillization. Potency, µM (doses to about 57.7 µM), for the others: top-dose activity change, negative = decrease. 280,000 compounds, 0.93% hits. AID 1463, 2008; further: potency means the concentration at half of the fitted maximal effect; on the % scale 0 is the no-effect control and ±100 the full control effect; nearly all actives have a fitted effect of over 55% in size
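Human tau K18 P301L (15 uM unlabeled, 0.24 uM Alexa 594-labeled) in 100 mM sodium acetate pH 7 with 20 uM heparin, 6 hr at 37 C. ThT 30 uM added, 1 hr ambient; Alexa 594 FP and total fluorescence read at 555/632 nm.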
Lamin A splicing – qHTS Assay for Modulators of Lamin A Splicing | HeLa LMNA splicing GFP/RFP minigene ratio, 48 h | 200,000 compounds, 0.01% hits | Potency, µM (top dose mostly 46.1 µM), for inactives: at the highest dose ratio change, negative = inhibition, most hits filed as inhibitors; active means well fitted inhibition curve with a large enough effect in the signal ratio, with a control signal flat, not every such curve was filed as active; inconclusive means small, poorly fitted or top-dose-only effect, or effect the other way, or a change in a side signal; the % refers to the signal ratio; further: potency means the concentration at half of the fitted maximal effect; on the % scale 0 is the no-effect control and ±100 the full control effect
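S3 HeLa stable clones carrying a lamin A-EGFP splicing minigene plus DsRed2 were seeded at 600 cells/well in Opti-MEM with 2% FBS, pin-dosed and incubated 48 h at 37°C. Acumen cytometry (488 nm) gave the GFP/RFP total-intensity ratio.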
Active calls of the source: *; ? = inconclusive; . = no result given; [ ] = remark or other dose. Unless noted, the call rests on the fitted dose curve; in most records, active means well fitted curve in the direction sought with a large enough effect; inconclusive means small, poorly fitted or top-dose-only effect, or another doubt; inactive means no such curve, though single readings can be large; an effect the other way counts as inactive or inconclusive.

SMILES	Tau ThT inhib	KDM4E inh	CBFb RUNX1 block	Tau fibril FP	Tau fluor counter	Lamin A splicing
O=C(/C=C/c1cccs1)c1ccc(NC(=O)c2cccc(Br)c2)cc1	7.1µM*	2%	-2%	?	?	10%
O=C(CSc1nc(-c2ccccc2)c(-c2ccccc2)[nH]1)Nc1nccs1	?	?	-8%	2%	14µM*[quencher]	?
CCOC(=O)Cn1c(=O)cc(C)c2c(C)nn(-c3cccc(F)c3)c21	-13%	.	.	-14%	-22%	-2%[46 µM]
CC(Oc1ccc(Cl)cc1Cl)c1nc(-c2ccc(NC(=O)c3cccnc3)cc2)no1 (centres undefined)	-9%	-1%	5%	16µM*	?	-2%
Cc1cn2c(=O)c(S(=O)(=O)N3CCN(c4cc(Cl)ccc4C)CC3)c(C)nc2s1	-6%	.	.	-4%	-8%	.
Cc1oc2c(c1C(=O)c1ccccc1)C(=O)C(=O)c1ccccc1-2	7.9µM*	?	?	?	-22%	?
COc1cccc(/C=N/NC(=S)Nc2cccc(C(=O)O)c2)c1O	?	28µM*	.	?	-17%	?
COc1ccc(OC)c(NC(=O)CN(c2ccccc2OC)S(=O)(=O)c2ccc(C)cc2)c1	-16%	.	.	1%	?	.
Cc1ccc(C)c(CN2C(=O)c3ccccc3S(=O)(=O)c3ccc(C(=O)Nc4cc(F)ccc4F)cc32)c1	6%	.	.	?	-13%	.
Cc1ccc(-n2nc3c(N4CCC(C(=O)NC5CCCCC5)CC4)nnc(C)c3c2C)cc1	-3%	.	.	-11%	-2%	.
CC[C@H](C)[C@H](NC(=O)[C@H](Cc1ccc(O)cc1)NC(=O)[C@@H]1CCCN1C(=O)[C@H](CCCCN)NC(=O)[C@@H](N)CCCCN)C(=O)N[C@@H](CC(C)C)C(=O)O	.	.	3%	.	.	.
Oc1[nH]c2ccccc2c1C=Nc1ccc2c(c1)OCO2	7.9µM*	-6%	-18%	12%	?	?
O=C(O)c1ccc(N/N=C/c2cn(Cc3ccccc3F)c3ccccc23)cc1	14µM*	?	-18%	0%	?	.
CCCCOc1cccc(NC(=O)c2cccc(C(=O)Nc3cccc(OCCCC)c3)c2)c1	5%	.	.	-13%	-1%	.
COc1ccc(-c2c(C)nn3c(-c4ccccc4)cc(-c4ccccc4)nc23)cc1OC	-20%	.	.	16%	?	.
CCc1ccc(S(=O)(=O)ON2C(=O)c3ccccc3C2=O)cc1	16µM*	?	7%	?	-13%	-9%[46 µM]
CC(=O)N[C@@H](CCCNC(=N)N)C(=O)N[C@H](CC1CCCCC1)C(=O)N[C@@H]1CCC2SC[C@@H](C(=O)N[C@H](CCCNC(=N)N)C(=O)N[C@H](Cc3ccc(Cl)cc3)C(N)=O)N2C1=O (some centres undefined)	.	.	11%	.	.	.
COc1ccc(N2CCN(C(=O)CSc3c4c(nc5ccc(Cl)cc35)CCCC4)CC2)cc1	14µM*	.	.	-5%	?	.
Cc1ccccc1Nc1nc(-c2sc(NC(=O)c3cccc(Cl)c3)nc2C)cs1	?	?	-23%	4%	?	-2%
CCOC(=O)C1(C)/C(=N/Nc2ccccc2Cl)C(=O)C(=O)N1c1ccccc1 (centres undefined)	14µM*	-22%	-10%	-14%	-29%	-20%
O=C1Nc2ccc(Br)cc2/C1=C/C(=O)c1ccc2c(c1)OCO2	25µM*	-5%	-7%	12%	?	.
Cc1ccccc1/C=C/c1cc[n+](C)cc1	-10%	25µM*	-17%	0%	-4%	.
Nc1ncnc2c1ncn2[C@@H]1O[C@H](C(=O)N2CCN(CC(=O)Nc3cccc4c3CNC4=O)CC2)[C@@H](O)[C@H]1O	.	.	13%	.	.	.
CCCCOP(=O)(c1ccc(N(C)C)cc1)C(O)c1cccnc1 (centres undefined)	-7%	2%	1%	3%	2%	6%
O=C1/C(=C\c2cccs2)Sc2ccc3ccccc3c21	1µM*	11%	-15%	-2%	-22%	-5%
SMILES	Tau ThT inhib	KDM4E inh	CBFb RUNX1 block	Tau fibril FP	Tau fluor counter	Lamin A splicing
O=C(O)C(c1ccccc1)N1C(=O)/C(=C/c2cccs2)SC1=S (centres undefined)	?	-13%	-29%	-8%	-15%	.
CC(C)(C)[C@@H](O)C(Cc1ccc(Cl)cc1)n1cncn1 (some centres undefined)	.	.	10%	.	.	.
Fc1ccc(CNc2nc(-c3ccc(Cl)cc3)cc(C(F)(F)F)n2)cc1	-14%	.	.	?	-22%	.
C/C1=C2N=C(/C=C3N=C(/C(C)=C4\[N-]C(C)(C5N=C1C(C)(CCC(=O)NCC(C)OP(=O)([O-])O[C@H]1C(O)C(n6cnc7cc(C)c(C)cc76)O[C@@H]1CO)C5CC(N)=O)C(C)(CC(N)=O)C4CCC(N)=O)C(C)(CC(N)=O)C\3CCC(N)=O)C(C)(C)C/2CCC(N)=O.[CH2-]C1OC(n2cnc3c(N)ncnc32)C(O)C1O.[Co] (some centres undefined)	10µM*	14µM*	-13%	13µM*	?	?
N#CC1=C(N)Oc2c(O)cc3ccccc3c2C1c1ccsc1 (centres undefined)	?	?	4%	?	16µM*[quencher]	-7%
COc1ccc(NC(=O)CSc2nc3ccccc3n2CC(=O)N2CCCC(C)C2)cc1 (centres undefined)	-2%	.	.	6%	-11%	-13%[46 µM]
O=C(/C=C(\O)c1ccccc1)c1ccccc1O	?	?	11%	-1%	-24%	.
O=[N+]([O-])c1ccc(N2N=C(c3ccco3)CC2c2ccccc2)cc1 (centres undefined)	8.9µM*	-4%	-6%	?	?	3%
CCCCN(CC)c1nc(C)nc2c1c(C)c(C)n2-c1c(C)cc(C)cc1C	.	.	14%	.	.	.
O=C(Nc1cc(Sc2ccccn2)cc([N+](=O)[O-])c1)c1cccc(F)c1	4%	-7%	-9%	4%	7%	?
COc1ccc(C2c3c(oc4ccccc4c3=O)C(=O)N2c2nc(C)c(C)s2)cc1 (centres undefined)	-9%	.	.	-7%	-15%	.
CCOC(=O)c1ccc(NC(=O)Nc2ccc(OC)c(OC)c2)cc1	?	12%	-4%	?	13µM*[quencher]	1%
CCOC(=O)c1c(C)sc(-c2c(-c3ccc4c(c3)OCCO4)[nH]c3c2c(=O)[nH]c(=O)n3C)c1O	?	.	.	13%	?	18%[46 µM]
CC1=C(C(=O)Nc2ccccc2)C(c2ccccc2[N+](=O)[O-])NC(=O)N1 (centres undefined)	25µM*	-9%	6%	?	?	.
O=C(C1=C[C@@H]2[C@H]3C(=O)N(c4ccccc4Cl)C(=O)[C@H]3[C@@H](C(=O)c3ccc(Cl)cc3)N2C=C1)c1ccccc1	22µM*	?	-13%	-9%	?	7%
N#Cc1c(N2CCN(c3ccc(F)cc3)CC2)nc(N)c2c(N)nc3c(c12)CC(=O)N3C1CC1	9%	-6%	-8%	11%	7%	.
